From PubChem BioAssay (NCATS)
Records with an inconclusive call do not appear. Activity calls are given as the source filed them. Calls come from the whole dose curve; as a rule, active = well fitted curve in the direction sought with a large enough effect; inconclusive = small, poorly fitted or top-dose-only effect, or another doubt; inactive = no such curve, though single readings can be large; an effect the other way counts as inactive or inconclusive.

Columns and labels:
HACAT = assay: qHTS assay to identify novel small-molecules to repurpose for Merkel cell carcinoma treatment (AID 1296009); conditions: MCC and control cell lines, CellTiter-Glo viability, 72 h; at 44.8 µM (top of the series) unless noted; note: nearly all actives have a fitted effect of over 60% in size
Method in brief: (§1)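 Cell viability, measured as CellTiter-Glo luminescence, was normalized between DMSO and no-cell wells. The cells had been exposed to 8- or 11-point compound dilutions for 72 hr at 37 degree celsius.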

NIH3T3 = assay: as above; conditions: MCC and control cell lines, CellTiter-Glo viability, 72 h; at 44.8 µM (top of the series) unless noted
Method in brief: as §1

C33A = assay: Primary qHTS to identify gynecologic anti-cancer compounds using libraries of approved drugs and bioactive compounds (AID 1345084); conditions: Gynecologic cancer cell panel viability, ATPlite luminescence, 48 h; series mostly up to 57.5 µM; note: % is set by controls: 0 for no effect and ±100 for the full control effect; nearly all actives have a fitted effect of over 55% in size
Method in brief: (§2)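 Measured: luminescence after ATPlite addition (15 min, RT). Exposure: 48 h, 37 C, 5% CO2.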

CASKI = assay: as above; conditions: Gynecologic cancer cell panel viability, ATPlite luminescence, 48 h; series mostly up to 57.5 µM
Method in brief: as §2

Es-2 = assay: as above; conditions: Gynecologic cancer cell panel viability, ATPlite luminescence, 48 h; series mostly up to 57.5 µM
Method in brief: as §2

HeLa = assay: as above; conditions: Gynecologic cancer cell panel viability, ATPlite luminescence, 48 h; series mostly up to 57.5 µM
Method in brief: as §2

Hek293T = assay: as above; conditions: Gynecologic cancer cell panel viability, ATPlite luminescence, 48 h, control line for the selectivity index; series mostly up to 57.5 µM
Method in brief: as §2

JEG-3 = assay: as above; conditions: Gynecologic cancer cell panel viability, ATPlite luminescence, 48 h; series mostly up to 57.5 µM
Method in brief: as §2

CAOV3 = assay: as above; conditions: Gynecologic cancer cell panel viability, ATPlite luminescence, 48 h; series mostly up to 57.5 µM
Method in brief: as §2

COC(=O)/C=C/c1ccc(O[C@@H]2O[C@H](CO)[C@@H](O)[C@H](O)[C@H]2O)cc1
inactive: outcome (HACAT) | outcome (NIH3T3) | Potency (C33A) | outcome (CASKI) | Potency (Es-2) | Potency (HeLa) | Potency (Hek293T) | Potency (JEG-3)

C/C(=C\CCC(C)(C)O)CCO[C@@H]1O[C@H](CO[C@@H]2O[C@@H](C)[C@H](O)[C@@H](O)[C@H]2O)[C@@H](O)[C@H](O)[C@H]1O
inactive: outcome (HACAT) inactive [at 17.4 µM] | outcome (NIH3T3) inactive [at 17.4 µM] | Potency (CAOV3) | outcome (CASKI) | Potency (Es-2) | Potency (HeLa) | Potency (Hek293T) | Potency (JEG-3)

CC(=O)/C=C/[C@H]1[C@](C)(O)[C@@H](O)[C@H](O)C2C(C)(C)CCC[C@@]21C (stereo not given in full)
inactive: outcome (HACAT) | outcome (NIH3T3) | Potency (CAOV3) | Potency (Es-2)

C[C@@H]1C[C@@H](O)[C@@]23CO[C@]2(CO)C[C@@H](O)CC3[C@@]12CC(c1ccoc1)OC2=O (stereo not given in full)
inactive: outcome (HACAT) | outcome (NIH3T3) | Potency (C33A) | outcome (CASKI) | Potency (Es-2) | Potency (HeLa) | Potency (Hek293T) | Potency (JEG-3)

C=C1CC[C@H]2[C@@](C)(CCC(OC3OC(CO)C(O)C(O)C3O)[C@@]2(C)CO)C1C(=O)CC1=CCOC1=O (stereo not given in full)
inactive: outcome (HACAT) inactive [at 17.4 µM] | outcome (NIH3T3) inactive [at 17.4 µM] | Potency (C33A) | outcome (CASKI) | Potency (Es-2) | Potency (HeLa) | Potency (Hek293T) | Potency (JEG-3)

Cc1ccc([C@@H]2CC=C(C(=O)O)[C@H](c3ccc(C(C)(C)C)cc3)N2S(=O)(=O)c2ccc(C)cc2)cc1
inactive: outcome (HACAT) | outcome (NIH3T3) | Potency (C33A) | outcome (CASKI) | Potency (Es-2) | Potency (HeLa) | Potency (Hek293T) | Potency (JEG-3)

CCC(C)/C=C(C)/C=C/C1=CC2=C(Cl)C(=O)C(C)(O)C(=O)C2(O)C(OC)O1 (stereo not given)
inactive: outcome (HACAT) inactive [at 17.4 µM] | outcome (NIH3T3) inactive [at 17.4 µM] | Potency (C33A) | outcome (CASKI) | Potency (HeLa) | Potency (Hek293T) | Potency (JEG-3)

COc1cc(Nc2nc3ccccc3nc2NS(=O)(=O)c2cccc(NC(=O)c3ccc(C)c(OC)c3)c2)cc(OC)c1
inactive: outcome (HACAT) | outcome (NIH3T3) | Potency (C33A) | outcome (CASKI) | Potency (Es-2) | Potency (HeLa) | Potency (Hek293T) | Potency (JEG-3)

O=C(OCC1=C[C@@H](O)[C@@H]2C=CO[C@@H](O[C@@H]3O[C@H](CO)[C@@H](O)[C@H](O)[C@H]3O)[C@H]12)c1ccc(O)cc1
inactive: outcome (HACAT) inactive [at 17.4 µM] | outcome (NIH3T3) inactive [at 17.4 µM] | Potency (C33A) | outcome (CASKI) | Potency (Es-2) | Potency (HeLa) | Potency (Hek293T) | Potency (JEG-3)

O=C(Nc1ccccc1)Nc1ccc(-c2ccc(C(=O)C3CCCC3C(=O)O)cc2)cc1 (stereo not given)
inactive: outcome (HACAT) | outcome (NIH3T3) | Potency (C33A) | outcome (CASKI) | Potency (Es-2) | Potency (HeLa) | Potency (Hek293T) | Potency (JEG-3)

COc1cc(CO)ccc1O[C@@H]1O[C@H](CO)[C@@H](O)[C@H](O)[C@H]1O
inactive: outcome (HACAT) | outcome (NIH3T3) | Potency (C33A) | outcome (CASKI) | Potency (Es-2) | Potency (HeLa) | Potency (Hek293T) | Potency (JEG-3)

CC(=O)/C=C/C1(O)C(C)=CC(=O)CC1(C)C (stereo not given)
inactive: outcome (HACAT) | outcome (NIH3T3) | Potency (C33A) | outcome (CASKI) | Potency (Es-2) | Potency (HeLa) | Potency (Hek293T) | Potency (JEG-3)

O=C(CCCCC1CCCCC1)N1CCC(c2cnc[nH]2)CC1
inactive: outcome (HACAT) | outcome (NIH3T3) | Potency (CAOV3) | outcome (CASKI) | Potency (Es-2) | Potency (HeLa) | Potency (JEG-3)

C/C=C(/C)C(=O)OC1CC(C)(C)CC2C3=CCC4C5(C)CCC(OC6OC(C)C(OC7OC(C(=O)O)C(O)C(OC8OC(CO)C(O)C(O)C8OC8OC(CO)C(O)C(O)C8O)C7O)C(O)C6O)C(C)(C)C5CCC4(C)C3(C)C(OC(=O)/C=C/C=C/C=C/CCC)C(OC(C)=O)C12CO (stereo not given)
inactive: outcome (HACAT) inactive [at 9.27 µM] | outcome (NIH3T3) inactive [at 9.27 µM] | activity change, negative = cytotoxicity (C33A) -5.83% [at 6.55 µM] | activity change, negative = cytotoxicity (CASKI) -6.51% [at 6.55 µM] | activity change, negative = cytotoxicity (Es-2) 13.9% [at 6.55 µM] | activity change, negative = cytotoxicity (HeLa) 0% [at 6.55 µM] | activity change, negative = cytotoxicity (Hek293T) -3.11% [at 6.55 µM] | activity change, negative = cytotoxicity (JEG-3) -5.73% [at 6.55 µM]

C=C1C(O)CC2C(C(=O)O)=COC(OC3OC(CO)C(O)C(O)C3OC(=O)/C=C\c3ccc(O)cc3)C12 (stereo not given)
inactive: outcome (HACAT) inactive [at 17.4 µM] | outcome (NIH3T3) inactive [at 17.4 µM] | Potency (CAOV3) | outcome (CASKI) | Potency (Es-2) | Potency (HeLa) | Potency (Hek293T) | Potency (JEG-3)

CC(C)(O)C1CC=C(C(=O)OC[C@H]2O[C@@H](OC(=O)C3=CCC(C(C)(C)O)CC3)[C@H](O)[C@@H](O)[C@@H]2O)CC1 (stereo not given in full)
inactive: outcome (HACAT) inactive [at 17.4 µM] | outcome (NIH3T3) inactive [at 17.4 µM] | Potency (C33A) | outcome (CASKI) | Potency (Es-2) | Potency (HeLa) | Potency (Hek293T) | Potency (JEG-3)

Cc1nc2ccccc2c(-c2ccc3c4c(ccnc24)CCO3)c1[C@H](OC(C)(C)C)C(=O)O
inactive: outcome (HACAT) | Potency (C33A) | Potency (CAOV3) | outcome (CASKI) | Potency (Es-2) | Potency (HeLa) | Potency (Hek293T) | Potency (JEG-3)
